Screening data from PubChem.
T cruzi growth-1 – T. cruzi intracellular proliferation inhibitors, primary screen, cell-based, beta-gal Tulahuen parasites, NIH3T3 host, luminescence; inhibition, % at 8.34 µM; AID 624255, 2012; hit rate 5.9% among 77,000; T. cruzi beta-gal in NIH3T3, GalScreen luminescence, 90 h;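 active = mean inhibition above about 93%, with at least 55% of replicates each passing it, limit read from the data, passing the limit was not always enough; inconclusive = only one of those two conditions holds; inactive = neither condition holds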
Pf Dd2 growth – P. falciparum Dd2 growth inhibitors, primary screen, SYBR Green fluorescence, single dose replicates. hit rate 2.3% among 94,000. 72 h; active compounds read low. activity change, % at 10 µM; in the data active = activity change below about -80%; inconclusive = no clear call, values can overlap the other calls
C diff HTS – C. difficile growth inhibitors, primary screen, HTS. Clostridium difficile clinical isolate growth, OD600, 24 h; active compounds read low. hit rate 0.25% among 86,000. growth activity, negative = inhibition, % at 16 µg/mL (by protocol);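 active = mean growth activity at or below -80% and every replicate also at or below -80%; inconclusive = mean at or below -80% but some replicate above -80%; inactive = mean growth activity above -80%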;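 note: 0% = DMSO wells and -100% = levofloxacin 16 µg/mL wells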
T cruzi growth-2 – T. cruzi intracellular proliferation inhibitors, confirmation, cell-based, NIH3T3 host, beta-gal parasite, luminescence, cherry-pick. shares compounds with T cruzi growth-1. T. cruzi beta-gal in NIH3T3, GalScreen luminescence, 90 h. inhibition, % at 8.35 µM. hit rate 72% among 5,600;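 active = mean replicate inhibition above about 95% and at least 55% of replicates individually reaching it, limit read from the data; inconclusive = only one of the two criteria is met; inactive = neither criterion is met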
T cruzi growth-3 – inhibitors of intracellular T. cruzi replication, confirmation, NIH3T3 host cells, beta-gal parasites, cherry-pick, set 2; shares compounds with T cruzi growth-1; T. cruzi beta-gal in NIH3T3, GalScreen luminescence, 90 h; inhibition, % at 2.09 µM; hit rate 21% among 5,600; AID 651740, 2012;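 active = mean inhibition above about 95%, with at least 55% of replicates also reaching it, limit read from the data; inconclusive = meets just one of the two conditions; inactive = meets neither condition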;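 note: plate controls were neutral control median for no effect and positive control median for full effect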
NIH3T3 tox – cytotoxicity in mouse NIH/3T3 fibroblasts, confirmation, cytotoxicity control for T. cruzi proliferation inhibitor project, cell-based, cherry-pick, single point; shares compounds with T cruzi growth-1; NIH/3T3 viability, CellTiter-Glo ATP luminescence, 90 h; cytotoxicity (signal decrease), % at 8.35 µM; hit rate 14% among 5,600; AID 651742, 2012;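 active = mean signal decrease across replicates above about 35% based on untreated-well scatter, with enough replicates individually passing, limit read from the data; inconclusive = no rule stated though some were filed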;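 note: 0% = median of neutral control wells and 100% = median of positive control wells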
NIH3T3 tox 2 – NIH/3T3 fibroblast cytotoxicity, confirmation, cytotoxicity control, cell-based, cherry-pick, single point, set 2; shares compounds with T cruzi growth-1; NIH/3T3 viability, CellTiter-Glo ATP luminescence, 90 h; inhibition, % at 24.9 µM; hit rate 56% among 5,600; AID 651744, 2012;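 active = mean loss of cell viability signal at or above a set limit, and enough replicates individually reaching it; inconclusive = meets only the mean limit or only the replicate share; inactive = meets neither condition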;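 note: 0% = median of neutral control wells and 100% = median of positive control wells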
* hit, by the source's call; ? = inconclusive; nt = no result shown. Only some compounds are listed: those with a hit (about 6.7% of all), similar ones and a draw of the others.

SMILES | T cruzi growth-1 | Pf Dd2 growth | C diff HTS | T cruzi growth-2 | T cruzi growth-3 | NIH3T3 tox | NIH3T3 tox 2
C[C@@H]1CN([C@@H](C)CO)S(=O)(=O)c2ccc(C3=CCCC3)cc2O[C@H]1CN(C)C(=O)Nc1ccc2c(c1)OCO2 | 112* | -58 | -7 | 106* | 17 | 10 | 61*
CO[C@H]1CC[C@@H]2CCN(C)C(=O)[C@@H](C)CN(C)C(=O)c3cccc(C#N)c3OC[C@H]1O2 | 5 | nt | -3 | nt | nt | nt | nt
C[C@@H]1CN([C@@H](C)CO)C(=O)c2cc(N(C)C)ccc2O[C@@H](C)CCCCO[C@@H]1CN(C)Cc1ccc(C(F)(F)F)cc1 | 74 | -21 | 22 | nt | nt | nt | nt
COc1ccc2c3c(n(C)c2c1)[C@H](CO)N(C(=O)c1cccnc1)CC31CCN(S(C)(=O)=O)CC1 | nt | -19 | -1 | nt | nt | nt | nt
COc1ccc2c3c([nH]c2c1)[C@@H](CO)N(Cc1nccs1)CC31CN(C(=O)C2CCC2)C1 | nt | 11 | 0 | nt | nt | nt | nt
COCC#Cc1ccc2c(c1)O[C@@H](CN(C)C(=O)C1CC1)[C@H](C)CN([C@@H](C)CO)S2(=O)=O | 14 | 8 | nt | nt | nt | nt | nt
COCC(=O)N1CCC2(CC1)CN(C(=O)COC)[C@H](CO)c1c2c2ccc(OC)cc2n1C | nt | -3 | -5 | nt | nt | nt | nt
COc1ccc2c3c([nH]c2c1)[C@@H](CO)N(Cc1ccncc1)CC31CN(Cc2ccc(-c3ccccn3)cc2)C1 | nt | ? | 4 | nt | nt | nt | nt
COCC(=O)N1CCC2(CC1)CN(S(C)(=O)=O)[C@@H](CO)c1c2c2ccc(OC)cc2n1C | nt | 70 | nt | nt | nt | nt | nt
C[C@@H]1CN([C@@H](C)CO)C(=O)c2cc(NS(=O)(=O)c3cccs3)ccc2O[C@@H](C)CCCCO[C@H]1CN(C)Cc1ccc(C(F)(F)F)cc1 | 95 | -73 | -2 | nt | nt | nt | nt
CC(C)CC#Cc1ccc2c(c1)O[C@@H](CN(C)Cc1ccccc1F)[C@H](C)CN([C@H](C)CO)S2(=O)=O | ? | -58 | nt | 92 | 105* | 101* | 104*
O=C(C[C@@H]1C[C@H]2c3cc(NS(=O)(=O)c4ccccc4)ccc3O[C@H]2[C@@H](CO)O1)N1CCCCC1 | 101* | -5 | -4 | 70 | -9 | -2 | 16
C[C@@H]1CN([C@H](C)CO)C(=O)Cc2cc(NC(=O)Nc3cccc4ccccc34)ccc2O[C@H]1CN(C)C(=O)Nc1ccc(F)cc1 | 26 | -17 | -3 | nt | nt | nt | nt
COc1ccc(CN(C)C[C@@H]2OCCCC[C@@H](C)Oc3ccc(NC(=O)Nc4ccc5c(c4)OCO5)cc3C(=O)N([C@H](C)CO)C[C@@H]2C)cc1 | 102* | 38 | nt | 111* | 11 | 11 | 23
O=C(C[C@H]1C=C[C@H](NC(=O)c2ccc3c(c2)OCO3)[C@H](CO)O1)NCc1ccc(F)cc1 | nt | 19 | 0 | nt | nt | nt | nt
C[C@@H]1CN([C@H](C)CO)C(=O)c2cc(C#Cc3ccccc3)cnc2O[C@H]1CN(C)C(=O)c1ccccc1F | nt | -60 | 40 | nt | nt | nt | nt
C[C@@H]1CN([C@@H](C)CO)C(=O)c2cc(NC(=O)NC3CCCCC3)ccc2O[C@@H](C)CCCCO[C@H]1CN(C)Cc1ccc(C(F)(F)F)cc1 | 98 | -46 | 1 | nt | nt | nt | nt
COc1ccccc1C#Cc1ccc2c(c1)O[C@@H](CN(C)Cc1ccccc1)[C@@H](C)CN([C@@H](C)CO)S2(=O)=O | 122* | -14 | -1 | 104* | 106* | -19 | 7
COCc1cn(CC[C@@H]2CC[C@H](NC(=O)Nc3ccc(OC)cc3)[C@H](CO)O2)nn1 | -2 | 13 | -3 | nt | nt | nt | nt
N#C[C@H]1[C@@H](c2ccc(C#CC3(O)CCCC3)cc2)[C@H](CO)N1C(=O)C1CC1 | 100* | -28 | 14 | 104* | 94 | 8 | 56*
